This is an account of results in PubChem BioAssay (Tox21).

Molecules are shown by their SMILES. Inconclusive results are not listed. A call without a number means that no potency is given here. Unmarked numbers belong to inactive results. Active and inactive are the calls of the source. The call rests on the fitted dose curve; in most records, active means well fitted activation curve with a large enough effect in the signal ratio in the repeat runs (not every such curve was filed as active); inconclusive means weak or mixed curves, or effect the other way; inactive means no such curve, though single readings can be large or run the other way; the % refers to the signal ratio.
Potency means the concentration at half of the fitted maximal effect.

The nature of this assay: qHTS assay for small molecule agonists of the antioxidant response element (ARE) signaling pathway (AID 743202). The note with it: HepG2 ARE-bla reporter, beta-lactamase FRET, 16 h; series mostly up to 73.3 µM. The source says:
U.S. Tox21 Program National Center for Advancing Translational Sciences [NCATS] NIH Chemical Genomics Center [NCGC] U.S. Environmental Protection Agency [EPA] National Institutes of Environmental Health Sciences [NIEHS] National Toxicology Program [NTP] U.S. Food and Drug Administration [FDA] Tox21 Assay Overview: Oxidative stress has been implicated in the pathogenesis of a variety of diseases ranging from cancer to neurodegeneration. The antioxidant response element (ARE) signaling pathway plays an important role in the amelioration of oxidative stress. The CellSensor ARE-bla HepG2 cell line (Invitrogen) can be used for analyzing the Nrf2/antioxidant response signaling pathway. Nrf2 (NF-E2-related factor 2) and Nrf1 are transcription factors that bind to AREs and activate these genes. The CellSensor ARE-bla Hep G2 cell line contains a beta-lactamase reporter gene under control of the Antioxidant Response Element (ARE) stably integrated into HepG2 cells. The activation of the report gene under culture conditions can be detected by fluorescence intensity. This cell line has been used to screen the Tox21 10K compound library to identify agonists that induce oxidative stress.
Tox21 Assay Protocol Summary: The ARE-bla cells were dispensed at 2,000 cells/5 ul/well in 1536-well black wall/clear bottom plates using a Multidrop dispenser. After the assay plates were incubated at a 37 C/5% CO2 incubator for 5 hours, 23 nL of compounds dissolved in DMSO, positive controls or DMSO only was transferred to the assay plate by a pin tool. The plates were incubated at 37 C for 16 hours. After 1 uL of LiveBLAzer B/G FRET substrate was added using a Flying Reagent Dispenser, the plates were incubated at room temperature for 2 hours, and fluorescence intensity was measured by an Envision plate reader.
For `Cc1c(N=C=O)cccc1N=C=O`, the Potency entry was “inactive”. Regarding `CCCCCCCCNC`, the Potency result is “inactive”.

On to `CC(CCl)OC(C)CCl` (stereo not given), for which the Potency result was “inactive”. `COc1cc(C)c(Cc2cnc(N)nc2N)cc1OC`: the Potency entry was “inactive”. Still for that read-out and setting: the same measure for `C[Si](C)(C)O[Si](C)(C)O[Si](C)(C)C`: “inactive”. The same measure, in the same setting: the same measure for `O=C(OCCOCCOCCOC(=O)c1ccccc1)c1ccccc1`: “inactive”. `CNc1ccccc1`: the Potency entry was “inactive”.

Regarding `CC(C)=CCC/C(C)=C/C=N/O`, the Potency entry was “inactive”. In the case of `CC(C)(C)NCC(O)COc1ccc(NC(=O)NC2CCCCC2)cc1` (stereo not given), the Potency entry is “inactive”. Still for that read-out and setting: the same measure for `OCC(O)c1ccccc1` (stereo not given): “inactive”; for `Nc1ccc(F)cc1F`: “inactive”.

In the case of `COC=O`, the activation was -6.55% [at 8.36 µM].

On to `C[C@@H](O)[C@H]1C(=O)N2C(C(=O)O)=C(S[C@@H]3CN[C@H](CNS(N)(=O)=O)C3)[C@H](C)[C@H]12`, for which the Potency entry was “inactive”. Still for that read-out and setting: the same measure for `CC(O)CN` (stereo not given): “inactive”. The same measure, in the same setting: the same measure for `C=CC(=O)OCCCCCCCCCC`: “inactive”; for `Cc1ccc2ccccc2c1[N+](=O)[O-]`: “inactive”; for `O=c1[nH][nH]c2ccccc12`: “inactive”.

As to `CC(COc1ccccc1)NC(C)C(O)c1ccc(O)cc1` (stereo not given), the Potency result was “inactive”. In the case of `C=CC(=O)NC(C)(C)C`, the Potency entry is “inactive”. Regarding `CC(=O)Nc1ccccc1O`, the Potency is 27.3 µM (active).

Take `CCC(=O)O[C@]1(C(=O)COC)[C@@H](C)C[C@H]2[C@@H]3CCC4=CC(=O)C=C[C@]4(C)C3(F)[C@@H](O)C[C@@]21C` (stereo not given in full): the Potency result is “inactive”. Still for that read-out and setting: the same measure for `CCCCCCCCCCCCCCCCN`: “inactive”.

In the case of `CCCC(=O)OCc1ccccc1`, the Potency entry was “inactive”. On the same count and under the same terms, the same measure for `Clc1cc(Cl)c2c(c1)N=C1CCCCCN1C2`: “inactive”. On the same count and under the same terms, the same measure for `CCCC(=O)OCCC(C)C`: “inactive”; for `CCOc1ccc(NC(C)=O)cc1N`: “inactive”; for `Oc1ccc(CCNCCCCCCNCCc2ccccc2)cc1O`: “inactive”. On the same count and under the same terms, the same measure for `NC(=O)c1ccccc1`: “inactive”; for `CC(=O)OCC(=O)[C@@]1(O)CC[C@H]2[C@@H]3CCC4=CC(=O)C=C[C@]4(C)[C@@]3(F)[C@@H](O)C[C@@]21C`: “inactive”. With `O=C(O)CCc1nc2ccccc2[nH]1`, the Potency result is “inactive”. In the case of `NCCOCCOCCN`, the Potency was 48.6 µM (active).

Take `CCCCCCCCCCCCSCCOCCO`: the Potency result was “inactive”. On to `Cc1cc(N)n(-c2ccccc2)n1`, for which the Potency entry was “inactive”.

As to `Cc1ccc(S(=O)(=O)NC(=O)NC2CCCC2)cc1`, the Potency entry was “inactive”. As to `CCCCCCCCCCCCSC#N`, the Potency result was “inactive”. Same read-out and setting: the same measure for `O=C(c1ccc(Cl)cc1)c1ccc(Cl)cc1`: “inactive”; for `CCCC1CCOC(C)S1` (stereo not given): “inactive”. On the same count and under the same terms, the same measure for `Cc1c(Cl)cccc1Nc1ccccc1C(=O)O`: 26.6 µM (active). On to `O=C(O)c1ccccc1-n1cc(C(=O)O)c(=O)c2cc(Nc3c(F)cc(F)cc3Cl)c(Cl)cc21`, for which the Potency entry was “inactive”. The same measure, in the same setting: the same measure for `CCOC(OCC)OCC`: “inactive”.
